Hits are enriched below; roughly 4.1% of the tested compounds scored in any of these assays.
TROY NFkB inh = inhibitors of TROY-driven NF-kB signaling, primary screen, Q293 LMP1-TROYcd cells, NF-kB luciferase, uHTS | 360,000 tested, 0.98% active | AID 1347056, 2019 | inhibition, % at 10 µM | Q293 LMP1-TROYcd NF-kB luciferase reporter, 4 h;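 active means compounds whose plate-normalised and pattern-corrected inhibition of the luciferase reporter signal at the single screening dose is 50% or more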
Shn3 3UTR inh = reduction of Shn3 3'UTR firefly luciferase signal, primary screen, Schnurri-3 inhibitor project, cell-based, Clone20 osteoblasts, set 2; 360,000 tested, 0.52% active; Clone20 osteoblast Shn3 3'UTR firefly luciferase, 24 h; inhibition, % at 12.5 µM; AID 588674, 2011;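 active means mean inhibition of at least 75% with every replicate also reaching 75%; inconclusive means mean inhibition at least 75% but some replicate below; inactive means mean inhibition below 75%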
MITF TRPM1 inh = inhibitors of MITF-dependent TRPM1 promoter reporter, primary screen, cell-based, SK-MEL-5, single point, luciferase | inhibition, % at 12.5 µM | SK-MEL-5 TRPM1 promoter luciferase, 24 h | 330,000 tested, 0.83% active;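 active means mean inhibition across replicates of 60% or more, whatever share of single replicates reaches that level; inconclusive means some that reach 60%, reason not given; inactive means mean inhibition across replicates below 60%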
LMP1 NFkB inh = EBV LMP1-driven NF-kappaB luciferase reporter inhibitors, primary screen, cell-based, luminescence, single point; LMP1-induced NF-kappaB luciferase reporter cells; 350,000 tested, 0.69% active; inhibition, % at 12.5 µM; in the data active means inhibition above about 41%; inconclusive means no clear call, values can overlap the other calls
TWEAK Fn14 block = inhibitors of TWEAK-Fn14 signaling, primary screen, luciferase reporter cells, uHTS; AID 1159606, 2016; TWEAK-stimulated Fn14 reporter cells, luciferase luminescence, 8 h; inhibition, % at 10 µM; 360,000 tested, 2% active; in the data active means inhibition above about 50%
Peg3 promoter = Peg3 promoter-driven luciferase inhibitors, primary screen, cell-based, HeLa, luciferase luminescence; inhibition, % at 20 µM; HeLa PEG-Prom luciferase reporter, overnight; AID 588405, 2011; 360,000 tested, 1.7% active;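 active means inhibition of at least 50% at 20 µM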
A number is an active result; ! = a repeat was not active.

What do the screens show for `CCCOc1ccc2oc(=O)c3c(c2c1)CCCN3C(=O)CN1CCN(c2ncccn2)CC1`?
TROY NFkB inh: inactive; Shn3 3UTR inh: 94; MITF TRPM1 inh: inactive; LMP1 NFkB inh: inactive; TWEAK Fn14 block: inactive; Peg3 promoter: inactive

How did COc1cccc(C(C)(O)c2nc(-c3cc(F)cc(F)c3)cs2)c1 (stereo not drawn) do in these assays?
TROY NFkB inh: inactive; Shn3 3UTR inh: inactive; TWEAK Fn14 block: 54; Peg3 promoter: inactive

Results for COc1cccc(/C=C/C(=O)OCC(=O)Nc2ccc(N3CCOCC3)cc2)c1OC ?
TROY NFkB inh: inactive; Shn3 3UTR inh: inactive; MITF TRPM1 inh: inactive; LMP1 NFkB inh: inactive; TWEAK Fn14 block: inactive; Peg3 promoter: inactive

Results for Cc1onc(-c2ccccc2Cl)c1C(=O)Nc1nc2c(s1)CCCC2 ?
TROY NFkB inh: 52; Shn3 3UTR inh: inactive; MITF TRPM1 inh: inactive; LMP1 NFkB inh: inactive; TWEAK Fn14 block: inactive; Peg3 promoter: inactive

Results for Cc1cc(C)c2nc(N3CCC(C(=O)NCC4CCCO4)CC3)sc2c1 (stereo not drawn) ?
TROY NFkB inh: inactive; Shn3 3UTR inh: inactive; MITF TRPM1 inh: inactive; LMP1 NFkB inh: inactive; TWEAK Fn14 block: inactive; Peg3 promoter: inactive

How did CCOc1cc(C2C(C(=O)c3ccco3)=C(O)C(=O)N2CC2CCCO2)ccc1O (stereo not drawn) do in these assays?
TROY NFkB inh: inactive; Shn3 3UTR inh: inactive; MITF TRPM1 inh: inactive; LMP1 NFkB inh: inactive; TWEAK Fn14 block: inactive; Peg3 promoter: inactive

What do the screens show for `NC(N)=Nc1ccc(C=C2C=Cc3ccccc32)cc1`?
TROY NFkB inh: inactive; Shn3 3UTR inh: inactive; MITF TRPM1 inh: inactive; LMP1 NFkB inh: inactive; TWEAK Fn14 block: inactive; Peg3 promoter: 104.4

How did CC(C)C[C@H]1CNC(=S)N1CC1CCCN1C[C@H](CC(C)C)N1C[C@H](Cc2ccc(O)cc2)N(CC2CCCCCC2)C1=S (stereo partly drawn) do in these assays?
TROY NFkB inh: inactive; Shn3 3UTR inh: inactive; MITF TRPM1 inh: inactive; LMP1 NFkB inh: inactive; TWEAK Fn14 block: inactive; Peg3 promoter: 87

Results for CCOC(=O)c1c(-n2cnnn2)sc2c1CCCC2 ?
TROY NFkB inh: inactive; Shn3 3UTR inh: inactive; MITF TRPM1 inh: inactive; LMP1 NFkB inh: inactive; TWEAK Fn14 block: inactive; Peg3 promoter: inactive

What do the screens show for `Cc1ccc(C(=O)OCC(=O)c2cc(C)n(CC3CCCO3)c2C)cc1` (stereo not drawn)?
TROY NFkB inh: 72; Shn3 3UTR inh: inactive; MITF TRPM1 inh: inactive; LMP1 NFkB inh: inactive; TWEAK Fn14 block: 64; Peg3 promoter: inactive

How did Cc1nnc(SCc2cccc([N+](=O)[O-])c2)[nH]c1=O do in these assays?
TROY NFkB inh: inactive; Shn3 3UTR inh: inactive; MITF TRPM1 inh: inactive; LMP1 NFkB inh: inactive; TWEAK Fn14 block: inactive; Peg3 promoter: inactive

Results for O=C1/C(=C/c2ccccc2)CCC1C1CCCC1 (stereo not drawn) ?
TROY NFkB inh: inactive; Shn3 3UTR inh: inactive; MITF TRPM1 inh: inactive; LMP1 NFkB inh: inactive; TWEAK Fn14 block: inactive; Peg3 promoter: inactive

How did CN(C)c1ccc(C(=S)Nc2ccccc2)cc1 do in these assays?
TROY NFkB inh: 82; Shn3 3UTR inh: inactive; MITF TRPM1 inh: inactive; LMP1 NFkB inh: inactive; TWEAK Fn14 block: 95; Peg3 promoter: inactive

Results for CCN(C(=O)COC(=O)CCc1c[nH]c2ccccc12)c1c(N)n(Cc2ccccc2)c(=O)[nH]c1=O ?
TROY NFkB inh: inactive; Shn3 3UTR inh: inactive; MITF TRPM1 inh: inactive; LMP1 NFkB inh: inactive; TWEAK Fn14 block: inactive; Peg3 promoter: inactive

How did O=C1/C(=C\c2ccc([N+](=O)[O-])cc2)CCc2ccccc21 do in these assays?
TROY NFkB inh: 55.4; Shn3 3UTR inh: inactive; MITF TRPM1 inh: inactive; LMP1 NFkB inh: inactive; TWEAK Fn14 block: 86.1; Peg3 promoter: inactive

Results for COc1ccc(C2(C)NC(=O)N(CC(=O)NC3CCCC3)C2=O)cc1OC (stereo not drawn) ?
TROY NFkB inh: inactive; Shn3 3UTR inh: inactive; MITF TRPM1 inh: inactive; LMP1 NFkB inh: inactive; TWEAK Fn14 block: inactive; Peg3 promoter: inactive

What do the screens show for `COc1cccc(C(=O)Oc2ccccc2/C=C\C(=O)c2cc3ccccc3o2)c1`?
TROY NFkB inh: inactive; Shn3 3UTR inh: inactive; MITF TRPM1 inh: inactive; LMP1 NFkB inh: inactive; TWEAK Fn14 block: inactive; Peg3 promoter: 105

What do the screens show for `COc1ccc(-c2cn[nH]c2-c2ccc(OC)cc2O)cc1`?
TROY NFkB inh: inactive; Shn3 3UTR inh: inactive; MITF TRPM1 inh: inactive; LMP1 NFkB inh: inactive; TWEAK Fn14 block: 78; Peg3 promoter: inactive

How did O=C(C1CCN(S(=O)(=O)N2CCCCC2)CC1)N1CCCCC1 do in these assays?
TROY NFkB inh: inactive; Shn3 3UTR inh: inactive; MITF TRPM1 inh: inactive; LMP1 NFkB inh: 56; TWEAK Fn14 block: inactive; Peg3 promoter: inactive

What do the screens show for `Oc1[nH]c2ccccc2c1N=Nc1ccccn1`?
TROY NFkB inh: inactive; Shn3 3UTR inh: inactive; MITF TRPM1 inh: inactive; LMP1 NFkB inh: inactive; TWEAK Fn14 block: inactive; Peg3 promoter: inactive

Results for Cc1ccc2[nH]c3c(N4CCc5ccccc5C4)ncnc3c2c1 ?
TROY NFkB inh: inactive; Shn3 3UTR inh: inactive; MITF TRPM1 inh: inactive; LMP1 NFkB inh: inactive; TWEAK Fn14 block: 63.4; Peg3 promoter: inactive

What do the screens show for `CC(C)c1ccc2oc(-c3ccc(N)cc3)nc2c1`?
TROY NFkB inh: inactive; Shn3 3UTR inh: inactive; MITF TRPM1 inh: inactive; LMP1 NFkB inh: inactive; TWEAK Fn14 block: 81; Peg3 promoter: inactive

What do the screens show for `CN(C)CC(CCC(CN(C)C)C(=O)c1ccccc1)C(=O)c1ccccc1` (stereo not drawn)?
TROY NFkB inh: 56; Shn3 3UTR inh: 98; MITF TRPM1 inh: 97; LMP1 NFkB inh: 84; TWEAK Fn14 block: 98; Peg3 promoter: 109

Results for Cc1cc(C[n+]2cc(Br)ccc2N)c2ncccc2c1 ?
TROY NFkB inh: inactive; Shn3 3UTR inh: 91.9; MITF TRPM1 inh: inactive; LMP1 NFkB inh: inactive; TWEAK Fn14 block: inactive; Peg3 promoter: inactive

What do the screens show for `Clc1ccc(-c2nnc(-c3ccccc3)o2)c(Cl)c1`?
TROY NFkB inh: inactive; Shn3 3UTR inh: inactive; MITF TRPM1 inh: inactive; LMP1 NFkB inh: inactive; TWEAK Fn14 block: 63; Peg3 promoter: inactive

How did Cc1ccc(-n2ncc3c(NCCCN4CCOCC4)ncnc32)c(C)c1 do in these assays?
TROY NFkB inh: inactive; Shn3 3UTR inh: inactive; MITF TRPM1 inh: inactive; LMP1 NFkB inh: inactive; TWEAK Fn14 block: inactive; Peg3 promoter: inactive

How did COc1cc2nc(N3CCN(C(=O)C4CCCO4)CC3)nc(N)c2cc1OC (stereo not drawn) do in these assays?
TROY NFkB inh: inactive; Shn3 3UTR inh: inactive; MITF TRPM1 inh: inactive; LMP1 NFkB inh: 78.6!; TWEAK Fn14 block: inactive; Peg3 promoter: inactive

How did CC(=O)Oc1c(-c2ccc(Br)o2)oc2ccccc2c1=O do in these assays?
TROY NFkB inh: inactive; Shn3 3UTR inh: inactive; MITF TRPM1 inh: inactive; LMP1 NFkB inh: inactive; TWEAK Fn14 block: inactive; Peg3 promoter: inactive
